# Experimental data as given in the supplement of paper PMC8728848.
# Only a selection was taken, and the strongest signals are over-represented in it overall.
# How the values were obtained:
# Assay in all cases: glycan array binding signal (z-score within array); higher = stronger binding
# Details in all cases: glycan notation: IUPAC condensed, linker removed
# [1] = biological target: Fuc(a1-2)Gal(b1-3)GlcNAc(b1-3)Gal(b1-4)Glc
# Procedure, shortened: (§1)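 The binding signal is a Z-score computed within each array. Data were drawn from 3228 arrays in the Consortium for Functional Glycomics database, restricted to those with a known protein sequence. Scores were averaged over arrays of the same protein sequence at different concentrations or buffers, and over linkers, and negative values can be taken as non-binding.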
# [2] = biological target: Fuc(a1-2)Gal(b1-4)[Fuc(a1-3)]GlcNAc(b1-3)Gal(b1-4)[Fuc(a1-3)]GlcNAc(b1-3)Gal(b1-4)[Fuc(a1-3)]GlcNAc
# Procedure, shortened: as §1
# [3] = biological target: Fuc(a1-2)[Gal(a1-3)]Gal
# Procedure, shortened: as §1
# [4] = biological target: Fuc(a1-2)[Gal(a1-3)]Gal(b1-3)GlcNAc(b1-2)Man(a1-3)[Fuc(a1-2)[Gal(a1-3)]Gal(b1-3)GlcNAc(b1-2)Man(a1-6)]Man(b1-4)GlcNAc(b1-4)GlcNAc
# Procedure, shortened: as §1
# [5] = biological target: Fuc(a1-2)[Gal(a1-4)]Gal(b1-4)GlcNAc
# Procedure, shortened: as §1
# [6] = biological target: Fuc(a1-2)[GalNAc(a1-3)]Gal(b1-4)[Fuc(a1-3)]GlcNAc(b1-3)GalNAc
# Procedure, shortened: as §1
# [7] = biological target: Fuc(a1-2)[GalNAc(b1-3)]Gal
# Procedure, shortened: as §1
# [8] = biological target: Fuc(b1-3)GlcNAc
# Procedure, shortened: as §1
# [9] = biological target: Gal(a1-2)Gal
# Procedure, shortened: as §1
# [10] = biological target: Gal(a1-3)Gal(b1-3)[Fuc(a1-4)]GlcNAc(b1-2)Man(a1-3)[Gal(a1-3)Gal(b1-3)[Fuc(a1-4)]GlcNAc(b1-2)Man(a1-6)]Man(b1-4)GlcNAc(b1-4)GlcNAc
# Procedure, shortened: as §1
# [11] = biological target: Gal(b1-3)GlcNAc(b1-3)Gal(b1-4)Glc
# Procedure, shortened: as §1
# [12] = biological target: Gal(b1-3)GlcNAc(b1-3)Gal(b1-4)[Fuc(a1-3)]GlcNAc(b1-6)[Gal(b1-3)GlcNAc(b1-3)]Gal(b1-4)Glc
# Procedure, shortened: as §1
# [13] = biological target: Gal(b1-3)GlcNAc(b1-6)[Gal(b1-3)]GalNAc
# Procedure, shortened: as §1
# [14] = biological target: Gal(b1-3)[Fuc(a1-4)]GlcNAc(b1-3)Gal(b1-3)[Fuc(a1-4)]GlcNAc
# Procedure, shortened: as §1
# [15] = biological target: Gal(b1-4)GlcNAc
# Procedure, shortened: as §1
# [16] = biological target: Gal(b1-4)GlcNAc(b1-2)Man(a1-3)[Gal(b1-4)GlcNAc(b1-2)Man(a1-6)][Gal(b1-4)GlcNAc(b1-4)]Man(b1-4)GlcNAc(b1-4)[Fuc(a1-6)]GlcNAc
# Procedure, shortened: as §1
# [17] = biological target: Gal(b1-4)GlcNAc(b1-2)Man(a1-6)Man(b1-4)GlcNAc(b1-4)GlcNAc
# Procedure, shortened: as §1
# [18] = biological target: Gal(b1-4)GlcNAc(b1-3)Gal(b1-4)GlcNAc(b1-2)Man(a1-3)[Gal(b1-4)GlcNAc(b1-3)Gal(b1-4)GlcNAc(b1-2)Man(a1-6)]Man(b1-4)GlcNAc(b1-4)GlcNAc
# Procedure, shortened: as §1
# [19] = biological target: Gal(b1-4)GlcNAc(b1-3)Gal(b1-4)GlcNAc(b1-3)Gal(b1-4)GlcNAc(b1-3)Gal(b1-4)GlcNAc(b1-2)Man(a1-3)[Gal(b1-4)GlcNAc(b1-3)Gal(b1-4)GlcNAc(b1-3)Gal(b1-4)GlcNAc(b1-3)Gal(b1-4)GlcNAc(b1-2)Man(a1-6)]Man(b1-4)GlcNAc(b1-4)GlcNAc
# Procedure, shortened: as §1
# [20] = biological target: Gal(b1-4)GlcNAc(b1-3)Gal(b1-4)GlcNAc(b1-3)Gal(b1-4)GlcNAc(b1-3)Gal(b1-4)GlcNAc(b1-3)Gal(b1-4)GlcNAc(b1-3)Gal(b1-4)GlcNAc(b1-2)Man(a1-3)[Gal(b1-4)GlcNAc(b1-3)Gal(b1-4)GlcNAc(b1-3)Gal(b1-4)GlcNAc(b1-3)Gal(b1-4)GlcNAc(b1-3)Gal(b1-4)GlcNAc(b1-3)Gal(b1-4)GlcNAc(b1-2)Man(a1-6)]Man(b1-4)GlcNAc(b1-4)GlcNAc
# Procedure, shortened: as §1
# [21] = biological target: Gal(b1-4)GlcNAc(b1-3)Gal(b1-4)GlcNAc(b1-6)[Gal(b1-3)]GalNAc
# Procedure, shortened: as §1
# [22] = biological target: Gal(b1-4)GlcNAc(b1-3)GalNAc
# Procedure, shortened: as §1
# [23] = biological target: Gal(b1-4)GlcNAc(b1-3)[GlcNAc(b1-6)]Gal(b1-4)GlcNAc
# Procedure, shortened: as §1
# [24] = biological target: Gal(b1-6)Gal
# Procedure, shortened: as §1
# [25] = biological target: Gal3S(b1-3)GlcNAc
# Procedure, shortened: as §1
# [26] = biological target: Gal3S(b1-4)[Fuc(a1-3)]GlcNAc6S
# Procedure, shortened: as §1
# [27] = biological target: Gal6P(b1-4)GlcNAc
# Procedure, shortened: as §1
# [28] = biological target: GalNAc(b1-3)Gal
# Procedure, shortened: as §1
# [29] = biological target: GalNAc(b1-3)GalNAc
# Procedure, shortened: as §1
# [30] = biological target: GalNAc(b1-6)GalNAc
# Procedure, shortened: as §1
# [31] = biological target: GlcNAc(a1-3)Gal(b1-4)GlcNAc
# Procedure, shortened: as §1
# [32] = biological target: GlcNAc(b1-2)Man(a1-3)[GlcNAc(b1-4)][GlcNAc(b1-2)Man(a1-6)]Man(b1-4)GlcNAc(b1-4)[Fuc(a1-6)]GlcNAc
# Procedure, shortened: as §1
# [33] = biological target: GlcNAc(b1-3)Gal(b1-4)GlcNAc
# Procedure, shortened: as §1
# [34] = biological target: GlcNAc(b1-3)Gal(b1-4)GlcNAc(b1-2)[GlcNAc(b1-3)Gal(b1-4)GlcNAc(b1-6)]Man(a1-6)[GlcNAc(b1-3)Gal(b1-4)GlcNAc(b1-2)Man(a1-3)]Man(b1-4)GlcNAc(b1-4)GlcNAc
# Procedure, shortened: as §1
# [35] = biological target: GlcNAc(b1-3)Gal(b1-4)GlcNAc(b1-3)Gal(b1-4)GlcNAc(b1-2)Man(a1-3)[GlcNAc(b1-3)Gal(b1-4)GlcNAc(b1-3)Gal(b1-4)GlcNAc(b1-2)Man(a1-6)]Man(b1-4)GlcNAc(b1-4)[Fuc(a1-6)]GlcNAc
# Procedure, shortened: as §1
# [36] = biological target: GlcNAc(b1-3)Gal(b1-4)GlcNAc(b1-3)Gal(b1-4)GlcNAc(b1-2)[GlcNAc(b1-3)Gal(b1-4)GlcNAc(b1-3)Gal(b1-4)GlcNAc(b1-6)]Man(a1-6)[GlcNAc(b1-3)Gal(b1-4)GlcNAc(b1-3)Gal(b1-4)GlcNAc(b1-2)Man(a1-3)]Man(b1-4)GlcNAc(b1-4)[Fuc(a1-6)]GlcNAc
# Procedure, shortened: as §1
# [37] = biological target: GlcNAc(b1-3)Gal(b1-4)GlcNAc(b1-3)Gal(b1-4)GlcNAc(b1-3)Gal(b1-4)GlcNAc(b1-3)Gal(b1-4)GlcNAc(b1-2)Man(a1-3)[GlcNAc(b1-3)Gal(b1-4)GlcNAc(b1-3)Gal(b1-4)GlcNAc(b1-3)Gal(b1-4)GlcNAc(b1-3)Gal(b1-4)GlcNAc(b1-2)Man(a1-6)]Man(b1-4)GlcNAc(b1-4)[Fuc(a1-6)]GlcNAc
# Procedure, shortened: as §1
# [38] = biological target: GlcNAc(b1-3)Gal(b1-4)GlcNAc(b1-6)[GlcNAc(b1-3)]Gal(b1-4)GlcNAc
# Procedure, shortened: as §1
# [39] = biological target: GlcNAc(b1-3)[GlcNAc(b1-6)]Gal(b1-4)GlcNAc
# Procedure, shortened: as §1
# [40] = biological target: Kdn(a2-3)Gal(b1-3)GalNAc
# Procedure, shortened: as §1
# [41] = biological target: Man(a1-2)Man(a1-2)Man(a1-6)[Man(a1-3)]Man
# Procedure, shortened: as §1
# [42] = biological target: Man(a1-2)Man(a1-3)[Man(a1-2)Man(a1-6)]Man(a1-6)[Man(a1-2)Man(a1-2)Man(a1-3)]Man
# Procedure, shortened: as §1
# [43] = biological target: Man(a1-2)Man(a1-3)[Man(a1-6)]Man(a1-6)[Man(a1-2)Man(a1-3)]Man(b1-4)GlcNAc(b1-4)GlcNAc
# Procedure, shortened: as §1
# [44] = biological target: Man(a1-2)Man(a1-6)[Man(a1-3)]Man(a1-6)[Man(a1-2)Man(a1-2)Man(a1-3)]Man(b1-4)GlcNAc(b1-4)GlcNAc
# Procedure, shortened: as §1
# [45] = biological target: Neu5Ac(a2-3)Gal(b1-4)GlcNAc(b1-3)Gal(b1-4)GlcNAc
# Procedure, shortened: as §1
# [46] = biological target: Neu5Ac(a2-3)Gal(b1-4)GlcNAc(b1-3)Gal(b1-4)GlcNAc(b1-3)[Neu5Ac(a2-3)Gal(b1-4)GlcNAc(b1-3)Gal(b1-4)GlcNAc(b1-6)]GalNAc
# Procedure, shortened: as §1
# [47] = biological target: Neu5Ac(a2-6)Gal(b1-4)Glc
# Procedure, shortened: as §1
# [48] = biological target: Neu5Ac(a2-6)GlcNAc(b1-4)GlcNAc
# Procedure, shortened: as §1
# [49] = biological target: Neu5Gc(a2-3)Gal(b1-4)GlcNAc(b1-3)Gal(b1-4)GlcNAc(b1-2)Man(a1-3)[Neu5Gc(a2-3)Gal(b1-4)GlcNAc(b1-3)Gal(b1-4)GlcNAc(b1-2)Man(a1-6)]Man(b1-4)GlcNAc(b1-4)GlcNAc
# Procedure, shortened: as §1
binder,measurement,setting,value
"Langerin K313I (Homo sapiens), Q9UJ71 (protein) STLNAQIPELKSDLEKASALNTKIRALQGSLENMSKLLKRQNDILQVVSQGWKYFKGNFYYFSLIPKTWYSAEQFCVSRNSHLTSVTSESEQEFLYKTAGGLIYWIGLTKAGMEGDWSWVDDTPFNKVQSARFWIPGEPNNAGNNEHCGNIKAPSLQAWNDAPCDITFLFICKRPYVPSEP",glycan array binding signal (z-score),[1],-0.379
same,glycan array binding signal (z-score),[2],-0.042
same,glycan array binding signal (z-score),[3],4.11
same,glycan array binding signal (z-score),[4],-0.164
same,glycan array binding signal (z-score),[5],-0.287
same,glycan array binding signal (z-score),[6],0.321
same,glycan array binding signal (z-score),[7],-0.358
same,glycan array binding signal (z-score),[8],-0.307
same,glycan array binding signal (z-score),[9],-0.155
same,glycan array binding signal (z-score),[10],0.468
same,glycan array binding signal (z-score),[11],-0.361
same,glycan array binding signal (z-score),[12],-0.333
same,glycan array binding signal (z-score),[13],-0.253
same,glycan array binding signal (z-score),[14],0.067
same,glycan array binding signal (z-score),[15],-0.346
same,glycan array binding signal (z-score),[16],-0.254
same,glycan array binding signal (z-score),[17],-0.235
same,glycan array binding signal (z-score),[18],0.326
same,glycan array binding signal (z-score),[19],0.149
same,glycan array binding signal (z-score),[20],0.037
same,glycan array binding signal (z-score),[21],0.134
same,glycan array binding signal (z-score),[22],-0.373
same,glycan array binding signal (z-score),[23],-0.314
same,glycan array binding signal (z-score),[24],-0.178
same,glycan array binding signal (z-score),[25],-0.376
same,glycan array binding signal (z-score),[26],-0.39
same,glycan array binding signal (z-score),[27],-0.298
same,glycan array binding signal (z-score),[28],-0.374
same,glycan array binding signal (z-score),[29],3.83
same,glycan array binding signal (z-score),[30],-0.384
same,glycan array binding signal (z-score),[31],-0.393
same,glycan array binding signal (z-score),[32],4.2
same,glycan array binding signal (z-score),[33],3.17
same,glycan array binding signal (z-score),[34],4.12
same,glycan array binding signal (z-score),[35],3.2
same,glycan array binding signal (z-score),[36],9.38
same,glycan array binding signal (z-score),[37],-0.005
same,glycan array binding signal (z-score),[38],10.1
same,glycan array binding signal (z-score),[39],6.18
same,glycan array binding signal (z-score),[40],0.361
same,glycan array binding signal (z-score),[41],7.95
same,glycan array binding signal (z-score),[42],3.54
same,glycan array binding signal (z-score),[43],-0.194
same,glycan array binding signal (z-score),[44],0.146
same,glycan array binding signal (z-score),[45],-0.396
same,glycan array binding signal (z-score),[46],-0.089
same,glycan array binding signal (z-score),[47],-0.278
same,glycan array binding signal (z-score),[48],-0.387
same,glycan array binding signal (z-score),[49],0.158
